Only some compounds are listed: those with a hit (about 3.4% of all), similar ones and a draw of the others.
FBW7 activator: activators of human E3 ligase FBW7; AlphaScreen FBW7–phospho-cyclin E peptide binding, activator screen; normalized activity (activation), % at 26.1 µM; 650,000 compounds, 0.13% hits; AID 1259310; in the data active = normalized activity above about 1.9%;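 note: purified mutant Fbw7 with reduced substrate affinity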
MITF primary: blocks human microphthalmia-associated transcription factor; AlphaScreen MITF homodimerization, bead proximity signal; 650,000 compounds, 0.91% hits; inhibition, % at 2.6 µM; AID 1259374; O75030; in the data active = inhibition above about 50%
Target sequence (O75030 whole entry, looked up): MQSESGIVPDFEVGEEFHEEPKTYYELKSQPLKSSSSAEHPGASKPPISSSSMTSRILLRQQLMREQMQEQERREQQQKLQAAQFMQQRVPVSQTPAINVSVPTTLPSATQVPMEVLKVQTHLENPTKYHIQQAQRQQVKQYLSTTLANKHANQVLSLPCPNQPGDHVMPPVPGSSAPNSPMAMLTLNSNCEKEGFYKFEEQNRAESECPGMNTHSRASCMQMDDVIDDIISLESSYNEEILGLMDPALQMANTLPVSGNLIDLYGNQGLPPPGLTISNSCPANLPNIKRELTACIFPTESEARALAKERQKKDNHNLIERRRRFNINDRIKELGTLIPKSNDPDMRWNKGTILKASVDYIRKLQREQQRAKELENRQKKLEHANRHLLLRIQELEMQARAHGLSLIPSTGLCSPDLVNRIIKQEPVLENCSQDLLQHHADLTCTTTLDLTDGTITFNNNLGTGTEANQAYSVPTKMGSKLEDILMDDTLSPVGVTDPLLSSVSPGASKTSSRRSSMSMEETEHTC
GPR151 ag: activates the human receptor GPR151. PathHunter beta-arrestin GPR151 cells, luminescence. Q8TDV0. activation, % at 11.2 µM. 650,000 compounds, 1% hits; in the data active = activation above about 4.9%
TEAD-YAP inh: TEAD-YAP interaction inhibition | inhibition, % at 9.12 µM | 640,000 compounds, 1.4% hits | HEK-TIYL cells, TEAD-Gal4/YAP UAS-luciferase luminescence; in the data active = inhibition above about 32%
Large screens that a line does not name were inactive.

COc1cccc(/C=N/Nc2ncc(C)c(=O)[nH]2)c1O	MITF primary 86, TEAD-YAP inh 87
Cc1ccc(-c2noc(CCCCCN)n2)cc1	TEAD-YAP inh 72
Oc1c(CN2CCN(c3cccc(C(F)(F)F)c3)CC2)cc(Br)c2cccnc12	TEAD-YAP inh 37
CC1=NN(c2ccccc2)C(=O)C1C(=O)c1ccc(Br)cc1 (stereo unspecified)	TEAD-YAP inh 37.2
COc1ccc(NC(=O)Cn2cc3c(n2)CCC(C)C3)cc1Cl (stereo unspecified)	none
C/C(=N\NS(=O)(=O)c1ccc(C)cc1)c1c(O)c2ccccc2oc1=O	none
CCOC(=O)/C(C#N)=C\c1ccc(OCC)cc1	none
O=C(CSc1n[nH]c(=O)n1Cc1ccccc1)Nc1ccc(Br)cc1F	TEAD-YAP inh 34
CC(C)(C)OC(=O)N1CCC(c2nc(-c3ccncc3)no2)CC1	none
COc1ccc(-c2nc3ccccc3c(=O)n2NCc2cccc(OC)c2)cc1	none
CCCC(=O)Nc1ccc(-c2nc3cccnc3s2)cc1	none
O=P(CCO)(c1ccccc1)c1ccccc1	none
CC1(C)c2ccccc2N2CC(=O)NC21/C=C/c1ccccc1 (stereo unspecified)	none
CCS(=O)(=O)N1CCN(S(=O)(=O)c2ccccc2[N+](=O)[O-])CC1	none
COc1cccc(/C=N/NC(=O)c2cncc(Br)c2)c1O	MITF primary 90, TEAD-YAP inh 80
CCOc1ccc2nc(N3CCC(C(=O)Nc4cccc(C(C)=O)c4)CC3)sc2c1	TEAD-YAP inh 69
COc1ccccc1CC(=O)c1ccc(O)c(CN2CCCCC2)c1O	none
COc1ccc2nc(N3CCCC(C(=O)NCCN4CCOCC4)C3)sc2c1 (stereo unspecified)	none
Cc1nc(N2CCOCC2)c2c(C)c(C(=O)Nc3cccc([N+](=O)[O-])c3)sc2n1	none
Cc1ccc2nc(=S)nc(-c3ccccc3)n2c1	TEAD-YAP inh 69.6
COc1ccc(C(=O)NC2CCSC2=O)cc1[N+](=O)[O-] (stereo unspecified)	FBW7 activator 2.0
COc1ccccc1C(=O)Nc1ccc2nc(SCC(=O)NCCOc3ccccc3)sc2c1	TEAD-YAP inh 53
COc1ccc(NC(=O)CCc2c(C)nc3cc(-c4ccccc4OC)nn3c2C)cc1	none
O=C(c1cccc(N2CCCC2=O)c1)N1CCN(c2cccc(Cl)c2)CC1	TEAD-YAP inh 44
CCN(CC)c1ccc(C2C(C(=O)Nc3ccc(C)cn3)=C(C)NC3=C2C(=O)CCC3)cc1 (stereo unspecified)	none
COc1ccc(-c2nc3ncnc(NCCOc4ccccc4)c3[nH]2)cn1	TEAD-YAP inh 36
CCCCNC(=O)CSCc1nc(-c2ccc(C)cc2)oc1C	none
Nc1cccc(-c2cc(NCc3cccc(C(F)(F)F)c3)nc(N)n2)c1	TEAD-YAP inh 44
Cc1cc[n+]2cc(C)n(Cc3cccc(F)c3)c2c1	TEAD-YAP inh 41
Clc1cccc(-c2cnc3ccc(NCCc4cccnc4)nn23)c1	FBW7 activator 2.0, TEAD-YAP inh 94
C=CCOC(=O)c1[nH]c2c(c1C)C(=O)CC(c1cccs1)C2 (stereo unspecified)	TEAD-YAP inh 49
O=[N+]([O-])c1nn(-c2ccc(Cl)cc2)n(O)c1=Nc1ccccc1	TEAD-YAP inh 62
C[n+]1ccccc1/C=C1\Sc2ccccc2N1CCCS(=O)(=O)O	FBW7 activator 2.5
OCCNc1nc(Nc2ccncn2)nc2c1ncn2-c1ccsc1	TEAD-YAP inh 36
COc1ccc(-n2nc([N+](=O)[O-])c(=Nc3cc(OC)cc(OC)c3)n2O)cc1	none
CN(C)c1ccc(/C=C/C(=O)/C=C/c2ccco2)cc1	MITF primary 63.1
Oc1ccccc1-c1cc(-c2ccccc2)no1	none
N#CC1=C(N)Oc2n[nH]c(-c3ccccc3)c2C1c1cccc(OC(=O)c2ccco2)c1 (stereo unspecified)	none
CCOc1ccc(-c2cn(-c3ccccc3)c3[n+]2CCS3)cc1	TEAD-YAP inh 65
Cc1cccc(-n2ncc3c(NC(C)(C)C)ncnc32)c1	TEAD-YAP inh 82.4
Cc1nnc(SCCNS(=O)(=O)c2ccccc2)s1	none
CCC(CC)C(=O)Nc1nnc(C(C)(C)C)s1	none
CC(=O)Nc1cccc(Nc2nc(-c3ccccc3F)nc3ccccc23)c1	TEAD-YAP inh 32.3
COc1ccc(CN(CC2CCCO2)C(=O)c2cc3ccccc3oc2=O)cc1OC (stereo unspecified)	none
CC(C)N(CCNc1nc(-c2cccc(N)c2)nc2c1ncn2C(C)C)C(C)C	TEAD-YAP inh 53
CCCCOc1ccc(-c2nc(C=Nc3ccc(Cl)c([N+](=O)[O-])c3)c(O)o2)cc1	none

Screening data deposited in PubChem by The Scripps Research Institute Molecular Screening Center.
